The values below come from PubChem BioAssay (NCATS).

Structures are written as SMILES. The source made the active and inactive calls. Calls follow the shape of the dose curve; as a rule, active = well fitted activation curve with a large enough effect; inconclusive = small, poorly fitted or top-dose-only effect, or effect the other way; inactive = flat fitted curve, though single readings scatter.

The nature of this experiment: Cellular Toxicity (caspase-3) Renal Proximal Tubule (AID 667).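 Also: cells exposed to compound for 16 hours at 37 °C before detection.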 Conditions: renal proximal tubule cells, primary cells freshly taken from rat, solvent-only wells 0%, staurosporine 100%; series mostly up to 91.7 µM. An excerpt: NIH Chemical Genomics Center [NCGC]
NIH Molecular Libraries Screening Centers Network [MLSCN]
National Institutes of Environmental Health Sciences [NIEHS]
National Toxicology Program [NTP]
We have developed a 1536-well cell-based assay for quantitative high throughput screening (qHTS) against a number of cell lines to determine in vitro caspase 3/7 activity of small molecules. This particular assay uses the primary kidney proximal tubule cells freshly isolated from rat.
NCGC Assay Protocol Summary:
The Caspase-Glo 3/7 assay (Promega) is a homogeneous method to measure caspase-3 and caspase-7 activities in cultured cells. The quantitation of caspase 3/7 activity is based on the cleavage of a peptide-aminoluciferin substrate. After caspase cleaves the substrate the free aminoluciferin is liberated and serves as the substrate of luciferase, which generates the light. The luminescent signal is proportional to the amount of caspase 3/7 activity present.
Using the Caspase-Glo 3/7 assay, the amount of caspase 3/7 activity was measured in the rat kidney proximal tubule cells with complete culture medium following compound treatment for 16 hours. The assay was performed in opaque white 1536-well plates. In the screen, staurosporine and doxorubicin were used as positive controls. Library compounds were measured for their ability to cause the activation of caspase 3/7 in the cell line, as reflected by an increase in luminescence signal, in a concentration-dependent manner. Data were normalized to the controls for basal activity (DMSO only) and 100% stimulation (10 uM staurosporine). AC50 values were determined from concentration-response data modeled with the standard Hill equation.
qHTS protocol for caspase 3/7 assay in rat kidney proximal tubule cells
[Step] [Parameter] [Value] [Description]
1. Reagent; 5 uL; 1000 rat kidney proximal tubule cells/well
2. Time; 5 hr; 37 °C incubation
4. Controls; 23 nL; doxorubicin 7 pM to 100 uM & staurosporine 1.4 pM to 20 uM
5. Time; 16 hr; 37 °C incubation
6. Reagent; 5 uL; Caspase-Glo 3/7 reagent
7. Time; 1 hr; Room Temperature
8. Detection; Luminescence; Viewlux plate reader
Keywords: caspase 3/7, apoptosis, rat kidney proximal tubule cells, luminescence, NTPHTS, NTPHTS_NCGC, NIEHS, EPA, DSSTox, MLSMR, MLSCN, NIH Roadmap, qHTS, NCGC
For `CC(=O)O[C@]1(C(C)=O)CC[C@H]2[C@@H]3C[C@H](C)C4=CC(=O)CC[C@]4(C)[C@H]3CC[C@@]21C`, the compound was called inactive.

As for `CC/C(=C(/CC)c1ccc(O)cc1)c1ccc(O)cc1`, the call was inactive.

For the compound `CC(=O)Oc1ccc(C(c2ccc(OC(C)=O)cc2)c2ccccn2)cc1`, the outcome was inactive.

With `COC1=CC(=O)C[C@@H](C)[C@]12Oc1c(Cl)c(OC)cc(OC)c1C2=O`, the call was inactive.

Consider `COc1cccc2c1C(=O)c1c(O)c3c(c(O)c1C2=O)C[C@@](O)(C(=O)CO)C[C@@H]3O[C@H]1C[C@H](N)[C@H](O)[C@H](C)O1`, for which the call was inactive.

For the compound `Oc1c(I)cc(Cl)c2cccnc12`, the outcome was inactive.

Take `C=CCc1ccc(O)c(OC)c1`: the compound was called inactive.

As for `NC(=NCCCCCCN=C(N)/N=C(\N)Nc1ccc(Cl)cc1)/N=C(\N)Nc1ccc(Cl)cc1`, the compound was called inactive.

`C[C@]12CC[C@@H]3c4ccc(O)cc4CC[C@H]3[C@@H]1CC[C@@H]2O`: the outcome was inactive.

As for `O=C1OC(c2ccc(O)cc2)(c2ccc(O)cc2)c2ccccc21`, the call was inactive.

Regarding `O=c1ccc2ccccc2o1`, the compound was called inactive.

In the case of `Oc1c(Cl)cc(Cl)cc1Sc1cc(Cl)cc(Cl)c1O`, the compound was classed as inactive.

`Oc1ccc(O)cc1`: the compound was classed as inactive.

For `CC(O)C(=O)O` (stereo not given), the compound was classed as inactive.

As for `O=C(O)CCCCC(=O)O`, the outcome was inactive.

For `CN(C)/N=N/c1nc[nH]c1C(N)=O`, the compound was called inactive.

Turning to `Nc1ccc(C(=O)O)cc1`, the compound was classed as inactive.

Take `Oc1ccc(Cl)cc1Sc1cc(Cl)ccc1O`: the call was inactive.

As to `C=C(CC)C(=O)c1ccc(OCC(=O)O)c(Cl)c1Cl`, the compound was classed as inactive.

For `CCCCCCc1ccc(O)cc1O`, the compound was called inactive.
